The supplement of paper PMC10127200
Structures can show the parent of a compound that is named as a salt.

How the values were obtained:
Test in all cases: Euclidean distance of Cell Painting phenotypic profile (signed KS, 77 features) to DMSO centroid (dimensionless distance); higher = stronger phenotypic change vs DMSO (phenoactivity)
Conditions in all cases: 48 h; 5 or 10 uM (library dependent)
786-O = tested on: 786-O
Summary of the method: (§1)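 Phenoactivity is computed as Euclidean distance to the median vehicle profile. The profiles, drawn from 77 Harmony features scored as signed Kolmogorov-Smirnov statistics versus same-plate vehicle wells, were corrected for plate position, correlation-weighted and replicate-averaged at the top dose. Stained cells were imaged confocally at 20X (9 fields/well) after 48 h with library compounds at 10 or 5 uM, 0.1% DMSO final, in five cancer lines and a healthy fibroblast line.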

A549 = tested on: A549
Summary of the method: as §1

DU145 = tested on: DU145
Summary of the method: as §1

FB = tested on: FB
Summary of the method: as §1

HEPG2 = tested on: HEPG2
Summary of the method: as §1

OVCAR4 = tested on: OVCAR4
Summary of the method: as §1

| SMILES | Euclidean distance (786-O) | Euclidean distance (A549) | Euclidean distance (DU145) | Euclidean distance (FB) | Euclidean distance (HEPG2) | Euclidean distance (OVCAR4) |
| --- | --- | --- | --- | --- | --- | --- |
| C=CCN1C[C@H](C(=O)N(CCCN(C)C)C(=O)NCC)C[C@@H]2c3cccc4[nH]cc(c34)C[C@H]21 [Cabergoline] | 1.45 | 0.993 | 1.12 | 1.34 | 0.928 | 1.3 |
| O=C(O[C@H]1C[N+]2(CCCOc3ccccc3)CCC1CC2)C(O)(c1cccs1)c1cccs1 [Aclidinium Bromide] | 1.15 | 1.13 | 1.29 | 0.774 | 0.61 | 1.23 |
| COc1cc([C@@H]2c3cc4c(cc3[C@H](O)[C@H]3COC(=O)[C@@H]23)OCO4)cc(OC)c1OC [Picropodophyllin (PPP)] | 3.35 | 2.64 | 4.34 | 2.74 | 3.95 | 3.14 |
| NC(=O)CN1CC(c2ccccc2)CC1=O (stereo not drawn) [Phenylpiracetam] | 1.05 | 1.45 | 0.789 | 0.956 | 0.413 | 1.3 |
| OC(c1ccccc1)(c1ccccc1)C1CCNCC1 [Azacyclonol] | 2.95 | 2.91 | 3.75 | 3.06 | 2.31 | 3.18 |
| CC[C@H]1CN2CC[C@H]1C[C@@H]2[C@@H](O)c1ccnc2ccc(OC)cc12 [Hydroquinidine] | 0.75 | 0.791 | 0.64 | 1.18 | 0.881 | 1.23 |
| COC(=O)C1=CCCN(C)C1 [Arecoline HBr] | 0.921 | 0.978 | 1.03 | 1.12 | 0.958 | 1.12 |
| CCN(C)C(=O)Oc1cccc([C@H](C)N(C)C)c1 [Rivastigmine Tartrate] | 0.824 | 0.471 | 0.382 | 0.816 | 0.806 | 1.45 |
| O=C([O-])C(Cl)Cl.[Na+] [Sodium dichloroacetate (DCA)] | 0.79 | 0.753 | 0.544 | 0.681 | 0.496 | 1.4 |
| CNC(=O)Oc1cccc2ccccc12 [Carbaryl] | 1.83 | 1.3 | 0.843 | 0.842 | 0.501 | 1.03 |
| O=c1[nH]c2ccc(Cl)cc2c(N[C@@H]2CN3CCC2CC3)c1-c1nc2ccccc2[nH]1 | 4.06 | 4.17 | 3.75 | 3.55 | 3.51 | 4.86 |
| C[C@H]1CCC/C=C/[C@@H]2C[C@H](O)C[C@H]2[C@H](O)/C=C/C(=O)O1 [Brefeldin A] | 3.77 | 3.61 | 4.53 | 4.79 | 4.54 | 3.85 |
| CC(=O)OCC1=C(C(=O)O)N2C(=O)[C@@H](N)[C@H]2SC1 [7-Aminocephalosporanic acid] | 1.45 | 0.819 | 1.16 | 1 | 0.55 | 0.832 |
| C=C1C[C@@H]2[C@H](CC[C@]3(C)C(=O)CC[C@@H]23)[C@@]2(C)C=CC(=O)C=C12 [Exemestane] | 1.7 | 1.06 | 0.488 | 1 | 0.7 | 1.37 |
| CCN(CC)CCOC(=O)C(O)(c1ccccc1)c1ccccc1 [Benactyzine hydrochloride] | 1.27 | 0.786 | 1.33 | 0.83 | 0.592 | 1.71 |
| CC(C)NCC(O)c1ccccc1Cl (stereo not drawn) [Clorprenaline HCl] | 1.06 | 1.11 | 0.599 | 1.22 | 0.405 | 1.29 |
| CC(C)[C@]12O[C@H]1[C@@H]1O[C@]13[C@]1(O[C@H]1C[C@H]1C4=C(CC[C@@]13C)C(=O)OC4)[C@@H]2O [Triptolide (PG490)] | 3.96 | 3.27 | 3.16 | 4.12 | 2.73 | 3.81 |
| COC(=O)C1=CCCN(C)C1 [Arecoline] | 0.942 | 1.44 | 0.841 | 1.01 | 0.762 | 0.957 |
| CN[C@@H]1[C@@H](O)[C@@H](O[C@@H]2[C@@H](O)[C@H](O[C@H]3O[C@H]([C@@H](C)O)[C@@H](O)[C@H](O)[C@H]3N)[C@@H](N)C[C@H]2N)OC[C@]1(C)O [Geneticin (G418 Sulfate)] | 1.73 | 0.917 | 1.4 | 1.24 | 1.23 | 1.53 |
| COC[C@H]1OC(=O)c2coc3c2[C@@]1(C)C1=C(C3=O)[C@@H]2CCC(=O)[C@@]2(C)C[C@H]1OC(C)=O [Wortmannin] | 1.37 | 1.06 | 1.2 | 2.24 | 0.655 | 1.14 |
| O=C(CBr)N1CC([N+](=O)[O-])([N+](=O)[O-])C1 | 0.949 | 1.3 | 0.88 | 0.833 | 0.776 | 0.926 |
| CC(C)[C@H](N)C(=O)N1CCC[C@H]1B(O)O [Talabostat (Val-boroPro. PT-100)] | 1.38 | 0.905 | 1.12 | 1.08 | 0.878 | 0.712 |
| COC(=O)[C@@H](N)CCCNC(=N)N[N+](=O)[O-] | 0.931 | 1.3 | 0.775 | 1.29 | 0.551 | 0.995 |
| CN1[C@@H]2CC[C@H]1C[C@@H](OC(=O)C(CO)c1ccccc1)C2 (stereo partly drawn) [Atropine sulfate] | 0.994 | 0.9 | 0.824 | 0.898 | 0.473 | 1.38 |

| SMILES | Euclidean distance (786-O) | Euclidean distance (A549) | Euclidean distance (DU145) | Euclidean distance (FB) | Euclidean distance (HEPG2) | Euclidean distance (OVCAR4) |
| --- | --- | --- | --- | --- | --- | --- |
| Oc1ccc(Cl)cc1Cc1cc(Cl)ccc1O [Dichlorophene] | 0.835 | 1.05 | 1.3 | 1.16 | 0.516 | 1.18 |
| CC(=O)Nc1ccc(OC[C@](C)(O)C(=O)Nc2ccc([N+](=O)[O-])c(C(F)(F)F)c2)cc1 [Andarine] | 1.46 | 1.78 | 0.858 | 0.758 | 0.703 | 1 |
| CN1[C@@H]2CC[C@H]1C[C@@H](OC(=O)[C@H](CO)c1ccccc1)C2 [Hyoscyamine] | 0.984 | 0.92 | 0.681 | 0.505 | 0.646 | 1.31 |
| CC1(C)S[C@@H]2[C@H](N)C(=O)N2[C@H]1C(=O)O [6-Aminopenicillanic acid] | 1.51 | 0.648 | 1.01 | 0.903 | 0.75 | 1.5 |
| C=CN1CCCC1=O.II [Povidone iodine] | 0.772 | 0.725 | 0.784 | 1.19 | 1.94 | 1.05 |
| C=CCN1CC[C@]23c4c5ccc(O)c4O[C@H]2C(=O)CC[C@@]3(O)[C@H]1C5 [Naloxone HCl] | 1.04 | 0.456 | 0.671 | 0.576 | 0.59 | 0.689 |
| COc1ccc2c3c([nH]c2c1)C(C)=NCC3 [Harmaline] | 1.25 | 0.845 | 1.34 | 1.09 | 0.398 | 1.37 |
| C=C(C)[C@@H]1[C@H]2OC(=O)[C@@H]1[C@]1(O)C[C@H]3O[C@]34C(=O)O[C@H]2[C@]14C [Picrotoxinin] | 1.37 | 1.86 | 0.846 | 0.954 | 0.815 | 1.26 |
| CC(C)[N+](C)(CCC(C(N)=O)(c1ccccc1)c1ccccc1)C(C)C [Isopropamide Iodide] | 1.26 | 0.953 | 1.08 | 1.25 | 0.717 | 1.23 |
| N#Cc1nn(-c2c(Cl)cc(C(F)(F)F)cc2Cl)c(N)c1[S+]([O-])C(F)(F)F (stereo not drawn) [Fipronil] | 0.855 | 1.11 | 0.897 | 1.05 | 0.591 | 0.894 |
| O=[N+]([O-])O[C@@H]1CO[C@H]2[C@@H]1OC[C@@H]2O [Isosorbide Mononitrate] | 1.15 | 1.13 | 0.879 | 0.9 | 0.868 | 0.962 |
| O=C/C=C/c1ccccc1 [Cinnamaldehyde] | 1 | 0.658 | 0.988 | 0.954 | 1.14 | 0.848 |
| CCNC(=O)C[C@@H]1N=C(c2ccc(Cl)cc2)c2cc(OC)ccc2-n2c(C)nnc21 | 1.96 | 1.78 | 1.76 | 3.4 | 1.26 | 1.66 |
| CC[C@@H]1/C=C/C=C/C[C@H](C)[C@H](O)[C@](C)(O)C(=O)[C@H](C)[C@@H](O)[C@H](C)C(=O)[C@H](C)[C@@H](O)[C@H](C)/C=C/C(=O)O[C@H]2[C@@H](C)[C@@H](CC1)O[C@@]1(CC[C@@H](C)[C@@H](C[C@H](C)O)O1)[C@@H]2C [Oligomycin A] | 1.81 | 2.18 | 1.46 | 0.998 | 3.19 | 1.22 |
| C[C@@H]1CC[C@H]2[C@@H](C)C(=O)O[C@@H]3O[C@@]4(C)CC[C@@H]1[C@]32OO4 [Artemisinin] | 1.18 | 1.01 | 1.43 | 0.903 | 1.24 | 1.25 |
| C[CH2][Hg][S]c1ccccc1C(=O)[O-].[Na+] [Thimerosal] | 5.05 | 2.89 | 6.79 | 6.21 | 1.5 | 2.69 |
| CC[C@H](C)[C@H]1O[C@]2(C=C[C@@H]1C)C[C@@H]1C[C@@H](C/C=C(\C)[C@@H](O[C@H]3C[C@H](OC)[C@@H](O[C@H]4C[C@H](OC)[C@@H](O)[C@H](C)O4)[C@H](C)O3)[C@@H](C)/C=C/C=C3\CO[C@@H]4[C@H](O)C(C)=C[C@@H](C(=O)O1)[C@]34O)O2.CO[C@H]1C[C@H](O[C@H]2[C@H](C)O[C@@H](O[C@@H]3/C(C)=C/C[C@@H]4C[C@@H](C[C@]5(C=C[C@H](C)[C@@H](C(C)C)O5)O4)OC(=O)[C@@H]4C=C(C)[C@@H](O)[C@H]5OC/C(=C\C=C\[C@@H]3C)[C@]54O)C[C@@H]2OC)O[C@@H](C)[C@@H]1O [Avermectin B1] | 1.43 | 2.77 | 1.59 | 1.1 | 1.38 | 1.76 |
| CNCC(O)c1ccc(O)cc1 (stereo not drawn) [Synephrine HCl] | 0.581 | 0.451 | 0.914 | 0.485 | 0.371 | 1.27 |
| Cc1sc2c(c1C)C(c1ccc(Cl)cc1)=N[C@@H](CC(=O)OC(C)(C)C)c1nnc(C)n1-2 | 3.44 | 2.14 | 2.03 | 3.52 | 1.96 | 1.96 |
| O=c1[nH]c2ccccc2n1CCCN1CCC(n2c(=O)[nH]c3cc(Cl)ccc32)CC1 [Domperidone] | 1.75 | 1.18 | 2.1 | 1.14 | 0.776 | 1.67 |
| COc1ccc2c(c1)[C@]13CCCC[C@@H]1[C@H](C2)N(C)CC3 [Dextromethorphan hydrobromide hydrate] | 1.3 | 1.32 | 0.854 | 1.76 | 1.11 | 1.39 |
| Cc1cccc(C(C)c2c[nH]cn2)c1C (stereo not drawn) [Medetomidine HCl] | 0.819 | 0.591 | 0.87 | 0.682 | 0.602 | 1.07 |
| CC[N+](C)(CC)CCOC(=O)C(O)(c1ccccc1)c1ccccc1 [Methylbenactyzine Bromide] | 0.693 | 0.883 | 0.575 | 0.967 | 0.532 | 1.45 |
| O=P1(NCCCl)OCCCN1CCCl (stereo not drawn) [Ifosfamide] | 0.866 | 0.788 | 1.12 | 0.925 | 1.13 | 1.39 |
